Source: the supplement of paper PMC10849652
Targets with a hit are over-represented here; the source holds about 7,900 in all. About 0.6% of all pairs of compound and target were hits.

How the values were obtained:
Test in all cases: log2 fold change, soluble protein after heating vs DMSO (PISA); higher = thermal stabilisation; K562 cells, 10 uM, 30 min; active = over 0.2 and 3.5 SD of the protein, either way, in both replicates (recomputed)
AAGAB = AAGAB (UniProt Q6PD74)
How it was run: (§1)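 Values are thermal stability changes relative to control samples and are taken from duplicates. They are stated as log2 fold changes. Before quantification by TMTpro 16plex LC-MS/MS with equalised channel sums, K562 cells at 2×10^6 cells/mL were treated with 10 μM compound for 30 min, heated in aliquots for 3 min across 48°C-58°C, pooled, extracted in PBS with 0.5% NP-40 at 4°C, and centrifuged at 21,000xg for 90 min to give the soluble supernatant.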

AAK1 [1] = biological target: AAK1 (UniProt A0A096LP25)
How it was run: as §1

AAK1 [2] = biological target: AAK1 (UniProt Q2M2I8)
How it was run: as §1

Measured: log2 fold change

Chain of AAGAB (Q6PD74 whole entry, looked up): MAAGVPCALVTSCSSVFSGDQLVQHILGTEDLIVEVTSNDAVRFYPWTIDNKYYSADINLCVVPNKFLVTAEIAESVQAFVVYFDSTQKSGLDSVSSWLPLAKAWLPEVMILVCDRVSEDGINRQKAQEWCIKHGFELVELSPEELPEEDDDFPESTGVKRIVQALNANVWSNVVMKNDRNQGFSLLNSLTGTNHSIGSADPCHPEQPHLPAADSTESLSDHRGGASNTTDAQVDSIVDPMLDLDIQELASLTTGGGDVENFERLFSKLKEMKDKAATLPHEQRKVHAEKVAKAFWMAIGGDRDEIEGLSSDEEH
Chain of AAK1 (UniProt Q2M2I8) (Q2M2I8 whole entry, looked up): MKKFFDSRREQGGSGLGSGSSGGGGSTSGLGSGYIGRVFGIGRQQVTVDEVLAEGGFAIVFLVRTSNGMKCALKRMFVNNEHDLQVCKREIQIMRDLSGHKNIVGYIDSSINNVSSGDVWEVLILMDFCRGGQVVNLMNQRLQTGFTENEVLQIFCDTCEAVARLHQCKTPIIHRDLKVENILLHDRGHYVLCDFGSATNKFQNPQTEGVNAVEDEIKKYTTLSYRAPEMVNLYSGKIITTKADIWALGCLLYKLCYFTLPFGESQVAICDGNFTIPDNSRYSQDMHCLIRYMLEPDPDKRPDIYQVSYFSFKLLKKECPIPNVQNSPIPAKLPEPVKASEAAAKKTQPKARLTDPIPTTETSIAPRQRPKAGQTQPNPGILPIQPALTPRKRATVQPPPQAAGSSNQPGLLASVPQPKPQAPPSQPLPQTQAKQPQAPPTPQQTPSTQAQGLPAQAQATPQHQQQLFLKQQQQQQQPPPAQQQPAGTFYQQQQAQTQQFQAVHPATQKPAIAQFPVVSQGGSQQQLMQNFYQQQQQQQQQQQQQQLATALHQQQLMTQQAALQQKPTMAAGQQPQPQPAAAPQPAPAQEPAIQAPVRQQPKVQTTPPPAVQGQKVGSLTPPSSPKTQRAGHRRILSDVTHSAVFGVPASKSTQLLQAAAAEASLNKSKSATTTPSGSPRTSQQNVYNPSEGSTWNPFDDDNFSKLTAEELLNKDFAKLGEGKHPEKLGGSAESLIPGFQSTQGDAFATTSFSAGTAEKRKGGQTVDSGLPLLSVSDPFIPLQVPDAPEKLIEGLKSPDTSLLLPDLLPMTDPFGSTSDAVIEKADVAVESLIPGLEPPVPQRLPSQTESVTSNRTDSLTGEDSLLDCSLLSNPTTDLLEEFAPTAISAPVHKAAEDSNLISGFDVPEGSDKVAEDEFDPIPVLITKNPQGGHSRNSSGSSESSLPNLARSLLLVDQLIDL

c1ccc([C@@H]2C[C@H]2NC2CCNCC2)cc1
inactive: AAGAB 0.038 | AAK1 [1] 0.072 | AAK1 [2] -0.017

Cc1sc2c(c1C)C(c1ccc(Cl)cc1)=N[C@@H](CC(N)=O)c1nnc(C)n1-2
inactive: AAGAB 0.044 | AAK1 [1] -0.041 | AAK1 [2] 0.039

O=C(N[C@@H](COc1ccc2[nH]c(=O)[nH]c2c1)c1ccccc1)c1cccn(Cc2ccc(F)c(F)c2)c1=O
inactive: AAGAB -0.025 | AAK1 [1] -0.056 | AAK1 [2] 0.02

Cc1ccccc1-n1c(Cn2cnc3c(N)ncnc32)nc2cccc(C)c2c1=O
inactive: AAGAB 0.198 | AAK1 [1] -0.046 | AAK1 [2] 0.083

Cc1sc2c(c1C)C(c1ccc(Cl)cc1)=N[C@@H](CC(=O)OC(C)(C)C)c1nnc(C)n1-2
inactive: AAGAB -0.03 | AAK1 [1] -0.024 | AAK1 [2] -0.217
